ULK1 inh = human ULK1 kinase inhibition, primary screen. AlphaScreen Atg13 phosphorylation by ULK1, luminescence. inhibition, % at 5.96 µM. 30,000 compounds, 1.9% hits; in the data active = inhibition above about 43%;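 also: 0% = median of compound wells and 100% = no enzyme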
ASK1 inh = human ASK1 kinase inhibition, primary screen; AlphaScreen MKK6 phosphorylation by ASK1, luminescence; inhibition, % at 7.44 µM; 22,000 compounds, 0.99% hits; AID 1159602; in the data active = inhibition above about 35%;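 also: 0% = median of compound wells and 100% = no enzyme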
The depositor's hits bear a star; . = no result shown; ! = not active in a repeat. Compounds with a hit are over-represented: about 2.5% of the library has one in this group of screens.

SMILES | ULK1 inh | ASK1 inh
O=C1CCCN1CCn1cnc2c(NCc3nc4ccccc4[nH]3)nc(Nc3ccccc3)nc21 | 6 | 4
O=C(NCCN1CCOCC1)c1cccc(-c2ccccc2)n1 | -5 | -3
N#Cc1c(N)sc(=S)c2c1CCN(Cc1ccccc1)C2 | 75* | .
Nc1nccc(-c2ccc3nc(C4COc5ccccc5C4)[nH]c(=O)c3c2)n1 (stereo not given) | -1 | 14
CCN(CC)c1nc(Nc2ccc(N3CCOCC3)cc2)nc(N2CCC(N3CCOCC3)CC2)n1 | -7 | 14
OCC1CCCN1c1nc(Nc2ccc(N3CCOCC3)cc2)c2ncn(-c3ccccc3)c2n1 (stereo not given) | 61* | -37
COc1ccccc1N1C(=O)c2cccc3c(C(=O)O)ccc(c23)C1=O | 7 | .
CNC(=O)c1ccccc1Nc1cc(NC(=O)Cc2ccc(N)cc2)ncc1C(F)(F)F | 68* | 10
COc1cc(N2CCOCC2)ccc1Nc1cc(-c2cnn(C)c2)c(Cl)cn1 | 3 | -12
COc1ccc2c(c1)CC(C(=O)Nc1ccc(-c3cn[nH]c3C)cc1C(=O)N(C)C)CO2 (stereo not given) | -12 | 12
c1ccc2c(Nc3nc4ncnc(Nc5ccc(N6CCOCC6)cc5)c4[nH]3)nccc2c1 | 12 | -7
CCCNc1cc(C)nc(Nc2nc3ccccc3n2C)n1 | 9 | -19
N#Cc1cc(-c2ccnc(Nc3ccc(-n4cnc(N5CCOCC5)n4)cc3)n2)cc(N2CCCC(O)C2)c1 (stereo not given) | 6 | 14
CNC(=O)c1ccccc1Nc1cc(Nc2ccc(-c3cncnc3)cc2)ncc1C(F)(F)F | 70* | -7
O=C(Nc1ccc2[nH]ncc2c1)C1CCNC1 (stereo not given) | 12 | -9
Cc1ncn(-c2ccc(Nc3ncc(Cl)c(-c4cn[nH]c4)n3)cc2)n1 | 73* | -43
N#Cc1cc(-c2ccnc(Nc3cccc(NC(=O)N4CCCC4)c3)n2)ccc1N1CCCC1 | 67* | 13
c1nc2nc(Nc3ccc(N4CCOCC4)cc3)nc(NC3CC3)c2[nH]1 | 56* | -12
CCNc1nc(Nc2ccc3c(c2)OCO3)c2cc(OC)c(OC)cc2n1 | -1 | 13
Cc1ncn(-c2ccc(Nc3ncc4cccc(-c5cncc6ccccc56)c4n3)cc2)n1 | -3 | -1
Cc1ccc(-c2ncn(-c3ccc(Nc4nccc(-c5cc(F)cc(N(C)C)c5)n4)cc3)n2)cn1 | -25 | -15
NC(=O)c1ccc2cnn(-c3cccc(C(=O)Nc4ccc(N5CCOCC5)cc4)c3)c2c1 | 0 | 9
CC(=O)Nc1ccc(Nc2nc(Nc3ncccn3)nc3c2ncn3C(C)C)cc1 | 47* | 3
COc1ccc(-c2cccc(C(=O)NCCN(C(C)C)C(C)C)n2)cn1 | 8 | -3
COc1ccc(-c2nc(NCc3cccc(C(F)(F)F)c3)c3ncn(C(C)C)c3n2)cc1 | -22 | 2
SMILES | ULK1 inh | ASK1 inh
c1cc(Nc2cc(Nc3ccc(N4CCOCC4)cc3)ncn2)ccn1 | 82* | 2
FC(F)(F)c1ccc(Cn2cnc3c(Nc4ccccc4)nc(NCc4ccc5c(c4)OCO5)nc32)cc1 | 12 | 8
Cc1ncn(-c2ccc(Nc3ncc4cccc(-c5cncc(C(=O)N6CCOCC6)c5)c4n3)cc2)n1 | 0 | 14
CC(C)[C@H](O)C(=O)N1CCC(C(=O)Nc2ccc3[nH]ncc3c2)C1 (stereo not given in full) | 0 | 13
Cc1ccc(-c2cccc3cnc(Nc4ccc(C(=O)NC5CC5)cc4)nc23)cn1 | 62* | -37
O=C(Nc1ccc(N2CCOCC2)cc1)c1cccc(Nc2ccc(N3CCOCC3)cc2)n1 | 48* | -1
Cc1ncn(-c2ccc(Nc3nccc(-c4ccc(N5CCOCC5)cc4)n3)cc2)n1 | 16 | 7
FC(F)(F)c1cccc(CNc2ccnc(NCCN3CCOCC3)n2)c1 | -12 | -27
Cc1nc(Nc2ccccc2)cc(-c2cncc(-c3ccccc3)c2)n1 | 0 | .
Cc1cnc(Nc2cccc(N(C)C)c2)nc1NC1CC1 | 46* | 8
Nc1cccc(F)c1Nc1ccc2c(cnn2-c2cccc(C(=O)NCCN3CCOCC3)c2)c1 | -18 | -3
O=C(NCc1cccc(C(F)(F)F)c1)c1cc(NC2CCC(O)CC2)nc2ccccc12 (stereo not given) | 4 | 4
Nc1cccc(-c2ccc(C(=O)Nc3ccccc3)s2)c1 | 10 | 13
CCN(CC)C(=O)C1CCCN(c2nc(Nc3ccc(N4CCOCC4)cc3)c3ncn(C(C)C)c3n2)C1 (stereo not given) | 19 | 9
CC(=O)c1cccc(-c2nc(NCc3cccnc3)c3[nH]cnc3n2)c1 | 54* | -1
CC(=O)Nc1ccc(NC(=O)c2cccc(-c3ccc(C(=O)NC4CC4)cc3)c2)cc1 | 47* | 9
O=C(NC1CCN(Cc2ccccc2)CC1)c1cccc(Nc2ccc(N3CCOCC3)cc2)n1 | 3 | 14
c1cncc(Nc2nc(Nc3ccc(N4CCOCC4)cc3)c3ncn(-c4ccsc4)c3n2)c1 | 49* | 29
Nc1cc(C2=C3C=C(Br)N=C3C(=O)NCC2)c(O)[nH]1 | 31 | 17
c1ccc(CN2CCC(Nc3nc(Nc4cccnc4)nc4c3ncn4C3CCCCC3)CC2)cc1 | -2 | -2
COc1ccc(CCNC(=O)c2ccc3nc(NC4CCN(Cc5ccccc5)CC4)sc3c2)cc1 | -11 | 4
c1ccc(OCCNc2nc(Nc3ccc(N4CCOCC4)cc3)nc3nc[nH]c23)cc1 | 69* | 26
O=C(NCc1cccc(C(F)(F)F)c1)c1ccnc(NC2CCN(Cc3ccccc3)CC2)c1 | -5 | 3
CC(C)N1CCN(c2ncn(-c3ccc(Nc4ncc5ccc(-c6cnn(C)c6)c(Cl)c5n4)cc3)n2)CC1 | 91* | -16
COC(=O)c1ccc(C(=O)OC)c(NC(=O)COc2cccc3c2OC(C)(C)C3)c1 | -1 | .
SMILES | ULK1 inh | ASK1 inh
Nc1cccc(-c2nc(Nc3ccc(N4CCOCC4)cc3)c3ncn(CCN4CCCC4=O)c3n2)c1 | -7 | 12
COc1cc2nc(NCCN3CCOCC3)nc(Nc3ccc(N4CCOCC4)cc3)c2cc1OC | 5 | 4
COC(CNc1nccc(Nc2ccncn2)n1)c1cccs1 (stereo not given) | 4 | -4
Clc1cnc(Nc2ccc(-n3cnc(N4CCOCC4)n3)cc2)nc1-c1cn[nH]c1 | 77* | -33
Nc1cc(Nc2ccccc2CO)c(C(F)(F)F)cn1 | 56* | 9
COc1cc2nc(Nc3ccccc3)nc(Nc3ccc(NC(C)=O)cc3)c2cc1OC | -5 | 3
CCCCCCCCCCCCCCCC[N+](C)(C)Cc1ccccc1 | 48* | .
CNC(=O)c1ccccc1Nc1cc(Nc2ccc3[nH]cc(C(=O)C(=O)N(C)C)c3c2)ncc1C(F)(F)F | 75* | -14
Cn1nc(C2CC2)cc1Nc1cc(Nc2ccc(N3CCOCC3)cc2)ncc1C(F)(F)F | 46* | 10
CCOC(=O)c1ccccc1O | 54* | .
O=C(Nc1ccc(N2CCOCC2)cc1)c1cnc(NCCN2CCOCC2)s1 | 0 | -1
O=C(NCCN1CCOCC1)c1ccnc(NCc2ccc3c(c2)OCO3)c1 | 0 | -7
Cc1ncn(-c2ccc(Nc3ncc4cccc(-c5ccn[nH]5)c4n3)cc2)n1 | 24 | 16
O=C(Cc1cn(-c2ccc(N3CCc4ccccc4C3)nn2)c2ccccc12)NCCN1CCOCC1 | 6 | -6
CN(C)c1cccc(Nc2nc(Nc3ccc4c(c3)OCO4)c3ncn(CCN4CCCC4=O)c3n2)c1 | 1 | 16
COc1cc2nc(Nc3ccc4ncccc4c3)nc(Nc3ccc(N4CCOCC4)cc3)c2cc1OC | 2 | 10
O=C(Nc1ccc2[nH]ncc2c1)C(O)c1ccc(Cl)cc1 (stereo not given) | 9 | -15
O=C1CCCN1CCCNc1nc(Nc2ccc(C(F)(F)F)cc2)nc2nc[nH]c12 | 53* | 8
OC1CCC(Nc2nccc(-c3cncc(N4CCOCC4)c3)n2)CC1 (stereo not given) | 11 | 18
CCN(CC)c1nc(NCCO)nc(NCCCN2CCCC2=O)n1 | 0 | -3
